The list is not random: actives were taken first. Their share in the collection is about 0.93%.
LAP4 TOR yeast = alters LAP4-GFP fluorescence in TOR pathway yeast screen; S. cerevisiae LAP4-GFP multiplex, flow cytometry GFP, 3 h; median GFP as percent of DMSO wells; GFP response vs DMSO, % at 10 µM; 0.34% of 320,000 active; AID 2023;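 active = GFP response vs DMSO above a set limit, about the screen mean plus 3 SD, cut at about 150% in these data; inconclusive = under 70 cell events counted for the yeast strain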
AGP1 TOR yeast = yeast TOR pathway AGP1-GFP modulation; 0.02% of 320,000 active; S. cerevisiae AGP1-GFP multiplex flow cytometry, 3 h; GFP as percent of DMSO wells; GFP response vs DMSO, % at 10 µM;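 active = GFP response relative to DMSO above a set limit, near screen average plus 3 SD, cut at about 150% in these data; inconclusive = fewer than 70 cells counted for the yeast strain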;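 note: median GFP channel fluorescence of the gated AGP1 strain per well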
CIT2-GFP yeast = modulators of TOR pathway CIT2-GFP in S. cerevisiae; S. cerevisiae CIT2-GFP strain, flow cytometry, 3 h; 100 means same as DMSO wells; GFP response vs DMSO, % at 10 µM; 0.065% of 320,000 active;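 active = GFP response relative to DMSO above a set limit, near the screen mean plus 3 SD, cut at about 150% in these data; inconclusive = Fewer than 70 cells measured for a yeast strain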;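 note: ratio of well median GFP fluorescence to mean of DMSO wells on the plate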
RPL19A TOR yeast = alters RPL19A-GFP fluorescence in TOR pathway yeast screen; S. cerevisiae RPL19A-GFP strain, flow cytometry, 3 h; stronger effect = lower value; percent response vs DMSO, % at 10 µM; 0.3% of 330,000 active; AID 2025;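 active = percent response vs DMSO below 50%; inconclusive = fewer than 70 events counted for the yeast strain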;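 note: median channel GFP fluorescence of the barcoded RPL19A-GFP strain; ratio of sample median GFP to plate DMSO average so 100% = DMSO; lower means less RPL19A-GFP as with rapamycin TOR inhibition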
MEP2 TOR yeast = modulators of TOR pathway MEP2-GFP in S. cerevisiae; S. cerevisiae MEP2-GFP strain, flow cytometry GFP, 3 h; 100% = DMSO control level; GFP response vs DMSO, % at 10 µM; 0.51% of 330,000 active; AID 2016;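 active = GFP response versus DMSO above a set limit, roughly screen mean plus 3 SD, cut at about 180% in these data; inconclusive = fewer than 70 cells counted for a yeast strain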;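 note: median GFP fluorescence of the barcode-gated MEP2-GFP cells per well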
Active calls of the source: *; ? = inconclusive; nt = not tested or not shown; + = active, no number; [ ] = dose if it differs, or a comment.

SMILES | LAP4 TOR yeast | AGP1 TOR yeast | CIT2-GFP yeast | RPL19A TOR yeast | MEP2 TOR yeast
CC(C)C[C@@H](CSc1ccccc1)N1CCN(CC(C)C)CCC1=O | 107 | ? | ? | 37*[may fluoresce violet] | 341*[may fluoresce violet]
O=C1C2=C(Nc3ccccc3SC2c2ccco2)c2ccccc21 (stereo unspecified) | 112 | 14 | ? | 74 | 206*[may fluoresce violet]
CC(C)CN(C(=O)CSc1nnc2ccccn12)c1c(N)n(CC(C)C)c(=O)[nH]c1=O | 85 | 90 | 91 | 88 | 87
CCCc1cc(=O)n(-c2nc3ccccc3s2)[nH]1 | 159* | 93 | 92 | 91 | 90
CN(C)S(=O)(=O)c1ccc(C(=O)/C=C/c2cccnc2)cc1 | 82 | ? | ? | 63 | 266*[may fluoresce violet]
Cn1ccsc1=NC(=O)c1ccc([N+](=O)[O-])o1 | 142 | 12 | ? | 102 | 241*[may fluoresce violet]
Cc1cc(N2CCN(Cc3cn(C)nc3-c3ccccc3F)CC2)cc(C)n1 | 99 | 102 | 106 | 101 | 99
O=C(COc1ccccc1)N(Cc1ccccc1)c1nc(-c2ccccc2)cs1 | 78 | 86 | 107 | 100 | 100
NC(=O)CSCc1c(Cl)cccc1Cl | 83 | 61 | 90 | 66 | 217*
COc1ccc(-c2cc(CNC(=O)CN3CCN(C)CC3)on2)cc1 | 87 | 32 | ? | nt | 257*[may fluoresce violet]
O=C(O)CC1c2ccccc2CCN1S(=O)(=O)c1ccccc1 (stereo unspecified) | 117 | 118 | 105 | 107 | 106
CCCCOc1ccccc1Cn1c(=O)oc2ccccc21 | 106 | nt | ? | 73 | 178*[may fluoresce violet]
Cc1ccccc1OCc1nnc(SCCN2CCCC2)n1-c1ccccc1 | 168*[may fluoresce violet] | ? | ? | 30*[may fluoresce violet] | 103
N#CC12COC3(CCCCC3C1(C#N)C#N)OC2=N (stereo unspecified) | 81 | ? | ? | 48*[may fluoresce violet] | 182*[may fluoresce violet]
CCOc1cc(/C=C\c2[nH]c(=O)[nH]c(=O)c2[N+](=O)[O-])ccc1OC(C)CC (stereo unspecified) | 85 | 89 | 93 | 97 | 101
O=C(c1cc(-c2cccc(Cl)c2)on1)N1CCc2ccccc2C1 | 89 | 68 | 166* | 105 | 99
Cc1ccc(N2CC(C(=O)OCc3nnc(-c4ccccc4)o3)CC2=O)cc1 (stereo unspecified) | 155* | 84 | 75 | 96 | 92
Cc1cccn2c(=O)c3cc(C(=O)NCCC4=CCCCC4)n(C)c3nc12 | 83 | ? | ? | 30*[may fluoresce violet] | 124
Cc1[nH]c2ccccc2c1C(=O)C(C)OC(=O)C1CCC1 (stereo unspecified) | 189* | 57 | 64 | 68 | 103
O=C(Nc1ccc(Cl)cc1C(F)(F)F)c1ccc(Cl)cc1 | 91 | 88 | 86 | 94 | 90
O=C1CN(C(=O)N[C@@H](Cc2ccccc2)C(=O)N[C@@H](Cc2ccccc2)C(=O)O)c2ccccc2N1 | 102 | 97 | 93 | 99 | 102
Cc1cccn2c(=O)c3cc(C(=O)NCc4ccc(F)cc4)c(=N)n(CC4CCCO4)c3nc12 (stereo unspecified) | 99 | 82 | 92 | 99 | 101
Cc1ccccc1OCC(=O)NCCN1CCCC1 | ? | ? | ? | 14*[may fluoresce violet] | ?
Cc1c(C)c2ccc(OCC(=O)N3CCOCC3)c(C)c2oc1=O | 89 | 99 | 96 | 97 | 93
Cc1cccn2c(=O)c3cc(C(=O)NCCc4ccccc4)c(=N)n(Cc4ccco4)c3nc12 | 80 | ? | ? | 53 | 400*[may fluoresce violet]
SMILES | LAP4 TOR yeast | AGP1 TOR yeast | CIT2-GFP yeast | RPL19A TOR yeast | MEP2 TOR yeast
O=C(OCc1cccc([N+](=O)[O-])c1)c1cnccn1 | 91 | 25 | 92 | 82 | 175*
CCOc1cc2c(cc1/C=C/C(=O)O)OC(C)C2 (stereo unspecified) | 90 | 27 | ? | 51 | 607*[may fluoresce violet]
Cc1cccc(NC(=O)CN2C(=O)NC(C)(c3ccc4c(c3)OCO4)C2=O)c1 (stereo unspecified) | 72 | 19 | ? | 20*[may fluoresce violet] | 289*[may fluoresce violet]
CCN(CC)S(=O)(=O)c1ccc(Cl)c(C(=O)Oc2cccnc2)c1 | 82 | ? | ? | 43*[may fluoresce violet] | 444*[may fluoresce violet]
CC(=O)Nc1sc2c(c1C#N)CCN(Cc1ccccc1)C2 | 103 | 100 | 110 | 95 | 94
Cc1ccc(SC(=O)c2c(C)noc2-c2cc(C)on2)cc1 | 155* | 108 | 90 | 97 | 105
O=C(NCC(c1cccnc1)N1CCOCC1)Nc1ccccc1 (stereo unspecified) | 78 | ? | ? | 23*[may fluoresce violet] | 189*[may fluoresce violet]
CC1CC(C)CN(C(=O)C(C)N(C)CC(=O)Nc2ccc(F)cc2)C1 (stereo unspecified) | 98 | 98 | 101 | 94 | 99
CCOc1ccc(C2/C(=C(\O)c3ccc4c(c3)OCCO4)C(=O)C(=O)N2CCCN2CCOCC2)cc1OC (stereo unspecified) | 101 | 102 | 97 | 104 | 107
CN(C)C1=NC[C@H](Cc2ccccc2)N1CCCCc1ccccc1 | 98 | 92 | 93 | 93 | 99
O=C(NCCc1ccccc1)c1ccc2c(c1)OCCO2 | 105 | 96 | 102 | 99 | 108
O=C(N/N=C/C(Cl)=C/c1ccc([N+](=O)[O-])cc1)C(=O)Nc1cccc(C(=O)O)c1 | 100 | 104 | 107 | 100 | 103
COc1ccc(-n2c(=S)[nH]c3cc(C(=O)NCCCN4CCCC4=O)ccc3c2=O)cc1OC | ? | ? | ? | 47*[may fluoresce violet] | ?
C[C@H](NC(=O)Nc1cccc(C(F)(F)F)c1)C(=O)O | 91 | 21 | ? | 77 | 346*[may fluoresce violet]
Cc1ccc(S(=O)(=O)O/N=C2\CCCc3ccccc32)cc1 | 102 | 105 | 111 | 101 | 102
CCCS(=O)(=O)N1CCN(c2ccccc2F)CC1 | 102 | 102 | 99 | 95 | 94
CCOc1ncccc1C(=O)OCC(=O)NCCc1ccccc1 | 57 | ? | ? | 58 | 245*[may fluoresce violet]
COc1ccccc1OCC(=O)NC1CCCc2ccccc21 (stereo unspecified) | 92 | 93 | 87 | 101 | 99
COc1ccc(/C=N/NC(=O)Cn2nc([N+](=O)[O-])cc2C)c(OC)c1OC | 100 | ? | ? | 33*[may fluoresce violet] | 208*[may fluoresce violet]
CCc1ccc(Nc2nnc(SCC(=O)Nc3sccc3C(N)=O)s2)cc1 | 86 | 17 | ? | 40*[may fluoresce violet] | 194*[may fluoresce violet]
COc1cc(NC(=O)C/C(C)=N/NC(=O)c2ccccn2)c(OC)cc1Cl | 84 | ? | ? | 48*[may fluoresce violet] | 324*[may fluoresce violet]
Cc1cc(C)nc(N(C#N)C(C)C(=O)N(C)C)n1 (stereo unspecified) | 77 | 77 | 106 | 118 | 87
COc1ccc(NC(=S)Nc2cccc(S(=O)(=O)N3CCCCC3)c2)cc1 | 54 | ? | ? | 23*[may fluoresce violet] | 259*[may fluoresce violet]
COc1ccc(/C=C/c2c(-c3ccc(OC)cc3)oc3ccccc23)cc1 | 93 | 93 | 99 | 96 | 100

From PubChem BioAssay
